FBPA Giardia inh – blocks Giardia fructose-bisphosphate aldolase activity | A8B2U2 | AID 2451 | actives 0.71% (n = 290,000) | purified Giardia FBPA | Potency, µM (titrated, usually from 59.6 µM), for inactives: at the top dose activity, negative = inhibition, most hits filed as inhibitors; note: potency is the fitted concentration of half-maximal effect; nearly all actives have a fitted effect of over 55% in size
Target sequence (A8B2U2 whole entry, looked up): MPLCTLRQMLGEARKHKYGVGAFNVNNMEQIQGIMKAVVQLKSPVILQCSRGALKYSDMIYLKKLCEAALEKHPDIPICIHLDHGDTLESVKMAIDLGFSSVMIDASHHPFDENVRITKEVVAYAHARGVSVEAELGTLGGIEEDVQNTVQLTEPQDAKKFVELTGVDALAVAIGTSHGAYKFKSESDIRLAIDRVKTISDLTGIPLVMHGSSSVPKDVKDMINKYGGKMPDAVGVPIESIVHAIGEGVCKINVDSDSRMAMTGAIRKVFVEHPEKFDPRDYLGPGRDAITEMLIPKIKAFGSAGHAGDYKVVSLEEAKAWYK
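40 nM FBPA preincubated 10 min at RT with compound (up to 57.5 uM final), then substrate plus GAPDH/TPI/NAD/arsenate coupling and diaphorase/resazurin added. Fluorescence read after 20 min at RT, 525/598 nm.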
FMDV inh – antivirals against foot and mouth disease virus; FMDV antiviral cell-based qHTS; Potency, µM (top dose mostly 57.9 µM), for inactives: at the highest dose activity change, negative = inhibition, usual class: inhibitors; actives 1.2% (n = 410,000); AID 1159524; calls by dose curve; tested in HEK293T cells; note: read-out not given here; potency is the fitted concentration of half-maximal effect; nearly all actives have a fitted effect of over 45% in size
RE007 growth inh – less growth of the S. pombe RE007 Vpr strain. Potency, µM (doses to about 92.2 µM), without a hit: at the top dose activity change, negative = less growth, hits mostly inhibitors. actives 0.21% (n = 360,000). S. pombe RE007 Vpr strain, BacTiter-Glo ATP luminescence, 24 h; active = well fitted falling curve with a large enough effect; inconclusive = small, poorly fitted or top-dose-only effect; inactive = no such curve, though single readings can be large or run the other way; note: potency is the fitted concentration of half-maximal effect; nearly all actives have a fitted effect of over 50% in size
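Fission yeast strain RE007, carrying one chromosomally integrated HIV-1 vpr copy, was seeded at OD 0.01 in PMG+AL medium with 23 nL pinned compound. After 24 h at 30 °C and 99% humidity, viability was read by BacTiter-Glo luminescence.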
Sm TGR block – S. mansoni TGR enzyme inhibition; purified TGR, DTNB reduction, TNB absorbance 405 nm; Potency, µM (doses to about 114 µM), without a hit: at the highest dose activity change, negative = inhibition, hits mostly inhibitors; actives 3% (n = 360,000); note: potency is the fitted concentration of half-maximal effect; nearly all actives have a fitted effect of over 60% in size
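Kinetic colorimetric format: TGR-catalysed, NADPH-driven DTNB reduction monitored via TNB absorbance. Enzyme dispensed at 20 nM; compound exposure 15 min at room temperature before reaction start.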
HCMV antiviral – inhibitors of human cytomegalovirus. HFF cells, HCMV-luciferase reporter, 72 h; stronger effect = lower value. activity change, negative = inhibition, % at 57.5 µM. actives 4.5% (n = 410,000). AID 1259415; in the data active = activity change below about -60%; inconclusive = no clear call, values can overlap the other calls; inactive = above about -39%
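Steps: HFFs plated, 16 h 37C; compounds added; HCMV-luciferase added to MOI 1 PFU/cell; 72 h 37C; OneGlo reagent, 5 min room temperature; luminescence read, normalized to controls.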
Tb PYK inh – T. brucei pyruvate kinase inhibition | Potency, µM (series often up to 76.8 µM), inactives show top-dose activity, negative = inhibition, usual class: inhibitors | Q57TT1 | actives 0.12% (n = 410,000) | TbPYK enzyme, Kinase-Glo Plus ATP luminescence, 45 min | AID 624173; note: potency is the fitted concentration of half-maximal effect; nearly all actives have a fitted effect of over 50% in size
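Quantitative HTS: titrated library compounds versus trypanosomal pyruvate kinase in TEA buffer (pH 7.2) containing KCl, MgCl2, BSA and Tween-20. Reactions were initiated with ADP, 130 uM final. Kinase-Glo Plus luminescence was read after 45 min at RT.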
* hit, by the source's call; ? = inconclusive; . = no result shown; [ ] = remark or other dose. Rows were chosen to be rich in hits. Some 7.7% of all compounds tested hit in one or more screens of this group. Unless noted, calls come from the whole dose curve; as a rule, active = well fitted curve in the direction sought with a large enough effect; inconclusive = small, poorly fitted or top-dose-only effect, or another doubt; inactive = no such curve, though single readings can be large; an effect the other way counts as inactive or inconclusive. % is set by controls: 0 for no effect and ±100 for the full control effect.

SMILES	FBPA Giardia inh	FMDV inh	RE007 growth inh	Sm TGR block	HCMV antiviral	Tb PYK inh
COC(=O)C1=C(c2ccc(OCc3ccccc3)cc2)C[C@@H]2CC[C@H]1N2C(=O)NCc1ccc(OC)cc1	.	?	-3%	.	?	2%
CCC(Sc1nc2cc(OC)c(OC)cc2c(=O)n1CCc1ccc(Cl)cc1)C(=O)NCCOC (stereo not given)	.	-8%	.	7%	?	1%
COc1ccccc1N1CCN(CC(=O)c2c(C)[nH]c3ccccc23)CC1	1%	.	-3%	32µM*	-6	-1%
CN1CCC(N(C)CC(O)c2ccccc2)CC1 (stereo not given)	?	2%	1%	13µM*	?	-12%
Cc1cccc(CNc2cc(-c3c(C)noc3C)ncn2)c1	4%	-16%	.	.	.	.
COc1ccccc1N1CCN(S(=O)(=O)CCNC(=O)CCc2ccccc2)CC1	.	?	10%	.	-86*	-11%
Cc1cc(S(=O)(=O)NC(C)C)ccc1OCC(=O)N1CCN(Cc2ccc3c(c2)OCO3)CC1	4%	?	5%	-12%	-84*	4%
CCCCc1c2ccccc2nc2[nH]c3ccccc3c12	-2%	.	.	.	.	.
O=[N+]([O-])c1ccc(O)c(-c2cc(C(F)(F)F)nc(-c3ccccc3)n2)c1	-6%	?	-11%	-5%	-101*	-9%
C#CCNC(=O)C1=C[C@@H](c2ccc3c(c2)OCO3)[C@H](CCCO)[C@@H](OCC)O1	-3%	-7%	9%	45µM*	2	-6%
COc1ccc(-c2cc(=O)n(-c3nc4ccccc4[nH]3)[nH]2)cc1	?	12%	-10%	-7%	-90*	-2%
NC(=O)C1CCCN(Cc2ccc3c(c2)CN(Cc2ccccc2)CCO3)C1 (stereo not given)	.	2%	.	.	.	.
O=c1c2c(nc3c(-c4cccc5ccccc45)c[nH]n13)CCC2	-13%	-14%	0%	-9%	-3	-1%
COc1ccccc1-c1noc(-c2ccc(NC(C)C)c([N+](=O)[O-])c2)n1	.	8%	.	28%	52	-3%
O=C1CN(C(=O)c2ccc(S(=O)(=O)N3CCCCC3)cc2)C(c2ccc(F)cc2)c2cc(Br)ccc2N1 (stereo not given)	.	-21%	.	-27%	-8	-2%
O=C(C1CCN(S(=O)(=O)Cc2ccccc2)CC1)N1CCN(c2cccc(Cl)c2)CC1	.	-29%	.	-10%	12	3%
Cc1c(P(=S)(c2ccccc2)c2ccccc2)[n+]2ccccc2n1C	0%	-18%	-9%	59%	-64*	0%
CC(NC(=O)NC(N)=O)(C(F)(F)F)C(F)(F)F	0%	.	-5%	6%	-29	0%
Oc1ccc(N2CCN(c3ccnc4cc(Cl)ccc34)CC2)cc1	-6%	-12%	-3%	?	-66*	?
Cc1ccc2c(c1)N=C(c1ccc(Cl)cc1)CO2	0%	5%	-7%	-18%	-102*	-8%
N#CC(=C1C=CC(=NO)C(Cl)=C1)c1ccc(Cl)cc1	.	-15%	-10%	.	-74*	-6%
O=C(Nc1nccs1)c1cc(-c2ccccc2)nc2ccccc12	-3%	?	-10%	1%	-32	-3%
O=C(c1cccc(F)c1)n1nnc2ccccc21	1%	-10%	1%	35µM*	12	-2%
Cc1ccccc1C(=O)Nc1c(C(=O)N(CCN(C)C)Cc2ccco2)oc2ccccc12	0%	-3%	-12%	-28%	-30	-3%
CCOC(=O)c1cc(NC(=O)c2ccc(C)cc2)c(=O)n2c1oc1ccccc12	.	-1%	.	3%	-5	3%
SMILES	FBPA Giardia inh	FMDV inh	RE007 growth inh	Sm TGR block	HCMV antiviral	Tb PYK inh
Cc1cc(Cl)ccc1-n1c(-c2cccnc2)n[nH]c1=S	-23%	-22%	12%	10%	36	14µM*
CC(=O)N1CCN(C2=NC(=O)/C(=C/c3ccc(OS(=O)(=O)c4ccccc4)cc3)S2)CC1	-9%	-15%	-8%	-18%	-70*	10%
COc1ccc(Nc2cc(C)c3cc(NC(=O)COc4cccc(C)c4)ccc3n2)cc1	.	35µM*	.	6%	-39	-1%
Cn1cccc/c1=N\c1cccc[n+]1C	-3%	-21%	-7%	-6%	-74*	9%
O=C(O)C1CCCCN1c1ccccc1[N+](=O)[O-] (stereo not given)	.	-7%	13%[18.4 µM]	.	15	3%
CCCC(=O)Nc1nnc(SCc2cc(=O)c3cc(C)ccc3[nH]2)s1	.	?	.	4%	-12	-16%
Cc1ccc2nc(SC(C)C(=O)NC3CCCC3)[nH]c2c1 (stereo not given)	.	-13%	4%	.	-34	-2%
Oc1ccc2c3c1O[C@H]1c4[nH]c5ccccc5c4C[C@@]4(O)[C@@H](C2)N(CC2CC2)CC[C@]314	.	-12%	-11%[18.4 µM]	45µM*	16	-1%
c1n[nH]c(SCCCCSc2ncn[nH]2)n1	-27%	-12%	2%	-23%	-29	3%
Cc1ccccc1Nc1cc(C(=O)NC2CCC(C)CC2)c2ccccc2n1 (stereo not given)	.	43%	.	11%	-78*	0%
CCOC(=O)c1cccc(NC(=O)c2cc3c(=O)n(Cc4ccccc4)ccc3nc2C)c1	.	?	.	1%	-7	13%
CC1OC2CC(=O)OC2C2=C1C(=O)c1c(O)cccc1C2=O (stereo not given)	.	.	.	.	-106*	.
CN(C)c1cccc(CNc2nccc3[nH]c(-c4cccc(F)c4)nc23)c1	.	.	.	.	-16	.
N#C/C(=C/c1ccc(N2CCOCC2)o1)c1ccc(Cl)cc1	?	.	?	1µM*	82	?
O=C(c1cc2cc(F)ccc2[nH]1)N1CCN(C(=O)c2ccco2)CC1	.	9%	-6%	40µM*	37	-10%
Cc1noc(C)c1-c1ccc2ncnc(NC(C)c3ccccc3)c2c1 (stereo not given)	1%	.	.	.	.	.
Cc1ccc2nc(NC(=O)C3CCN(S(=O)(=O)c4cccc5nsnc45)CC3)sc2c1	-1%	?	-20%	-4%	-85*	-5%
Cc1cc(C)n2nc(CNC(=O)c3cccc(N(C)C)c3)nc2n1	.	51%	.	3%	58	-2%
NNC(=O)c1c[nH]c2ccc(OCc3ccccc3)cc12	.	0%	8%	.	-31	2%
COc1cc(C(=O)NCC(c2ccc3c(c2)OCO3)N2CCN(C)CC2)cc(OC)c1OC (stereo not given)	.	-8%	.	5%	41	-9%
